Source: PubChem BioAssay (National Center for Advancing Translational Sciences (NCATS))
TSHR antag: antagonists of human thyroid stimulating hormone receptor; P16473; TSHR-expressing cells, TSH-stimulated cAMP HTRF, 2 h; hits give low values; activity change, negative = inhibition, % at 11.5 µM; 330,000 tested, 0.2% active; AID 504810;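 active = activity change below a set negative limit, meaning inhibition stronger than a set level, cut at about -70% in these data; inconclusive = activity change between two set negative limits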; note: % is set by controls: 0 for no effect and ±100 for the full control effect
Target sequence (P16473 whole entry, looked up): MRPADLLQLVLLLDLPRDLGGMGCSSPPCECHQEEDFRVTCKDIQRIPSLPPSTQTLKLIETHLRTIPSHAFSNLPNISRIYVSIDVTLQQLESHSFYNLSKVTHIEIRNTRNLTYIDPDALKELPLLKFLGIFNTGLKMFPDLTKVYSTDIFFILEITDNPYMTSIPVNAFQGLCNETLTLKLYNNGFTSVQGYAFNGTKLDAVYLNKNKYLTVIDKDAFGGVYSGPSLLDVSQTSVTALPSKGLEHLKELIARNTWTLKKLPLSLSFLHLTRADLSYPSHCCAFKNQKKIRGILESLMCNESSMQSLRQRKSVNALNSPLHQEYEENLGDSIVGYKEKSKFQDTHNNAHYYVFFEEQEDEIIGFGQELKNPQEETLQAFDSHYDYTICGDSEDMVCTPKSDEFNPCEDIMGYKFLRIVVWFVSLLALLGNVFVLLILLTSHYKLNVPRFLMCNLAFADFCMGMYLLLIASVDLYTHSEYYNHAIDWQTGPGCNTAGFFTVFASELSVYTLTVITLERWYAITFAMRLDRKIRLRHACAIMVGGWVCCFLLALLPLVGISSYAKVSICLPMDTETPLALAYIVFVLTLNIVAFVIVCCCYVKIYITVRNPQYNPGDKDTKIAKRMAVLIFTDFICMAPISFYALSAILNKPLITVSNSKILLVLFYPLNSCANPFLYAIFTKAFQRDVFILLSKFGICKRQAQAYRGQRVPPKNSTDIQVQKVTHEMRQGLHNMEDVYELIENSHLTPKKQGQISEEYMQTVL
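Antagonism was scored as loss of TSH-driven cAMP in TSHR cells, stimulated with 4nM TSH (EC80) for 2 hours at 37 deg C and detected by homogeneous HTRF competition immunoassay.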
Glioma ERSR ind: induces the endoplasmic reticulum stress response in human glioma cells. U87-MG GRP78 promoter luciferase reporter, 16 h. 420,000 tested, 0.02% active. Potency, µM, for inactives: at the top dose activation, usual class: activators. AID 602332; note: potency is the fitted concentration of half-maximal effect; series mostly up to about 76 µM; % of control where 0% means no effect; nearly all actives have a fitted effect of over 35% in size
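ERSR induction read as luciferase luminescence (Bright-Glo, 10 min at room temperature) in stably transfected human U87-MG glioma cells exposed to compounds for 16 h, using GRP78 as sensor.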
RGS4 inhibitor: blocks human RGS4-accelerated GTP hydrolysis; P49798; Potency, µM (top dose mostly 114 µM), for inactives: at the highest dose activity change, negative = inhibition, most hits filed as inhibitors; Transcreener GDP fluorescence polarization, RGS4-accelerated GTP hydrolysis; 390,000 tested, 0.039% active; AID 504845; note: potency is the fitted concentration of half-maximal effect; % is set by controls: 0 for no effect and ±100 for the full control effect; nearly all actives have a fitted effect of over 75% in size
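MLSMR compounds (23 nl, pin-transferred) preincubated 10 min at room temperature with a 500nM (2x) first reagent, then RGS4 at 900nM (2x) plus Transcreener GDP mix added; fluorescence polarization (620/688 nm) read before and after 90 min at 30 °C.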
TCR act: activators of T cell receptors. primary human leukocytes, anti-CD3, IL-2 HTRF, 48 h. Potency, µM (highest dose often 9.22 µM), for the others: at the top dose activation of IL-2 secretion, actives largely listed as activators. 330,000 tested, under 10 active; note: % of control where 0% means no effect
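48 hr co-incubation of compounds, a-CD3 beads and primary human leukocytes; IL-2 quantified homogeneously by HTRF with anti-IL-2 K and d2 conjugates.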
LDHA inh: LDHA (human) enzyme inhibition; P00338; purified LDHA, NADH/diaphorase-resazurin fluorescence; hits give low values; activity change, % (values are at about 110 or 230 µM); 480,000 tested, 0.15% active; AID 1347041; in the data active = activity change below about -30%; inconclusive = mostly about -25% to -30%;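 note: plate controls were DMSO wells for no effect and wells without enzyme for full effect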
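Enzyme activity of human lactate dehydrogenase 5 (2 nM; 0.06 mM NADH, 0.2 mM pyruvate, 5 min, RT) is measured via a resazurin/diaphorase fluorescence readout of residual NADH.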
pAkt inh: Akt phosphorylation inhibition. 360,000 tested, 0.32% active. Neuro2A IGF-stimulated pAkt S473 HTRF, 20 min; hits give low values. activity change, % for hits at 50 µM; in the data active = activity change below about -80%; inconclusive = mostly about -51% to -80%; note: % is set by controls: 0 for no effect and ±100 for the full control effect
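Neuro2A cells (4,500/well, DMEM with 0.5% FBS) were treated with compound at a single 50 µM final concentration, stimulated with 6 nM IGF for 20 min at 37 °C, and lysed. Phospho-Akt Ser473 was read by HTRF as 665/615 ratio ×10^4.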
The depositor's hits bear a star; i = inactive; ? = inconclusive; · = no result given; [ ] = dose if it differs, or a comment. The list is not random: actives were taken first. Their share in the collection is about 0.55%. Unless noted, calls come from the whole dose curve; as a rule, active = well fitted curve in the direction sought with a large enough effect; inconclusive = small, poorly fitted or top-dose-only effect, or another doubt; inactive = no such curve, though single readings can be large; an effect the other way counts as inactive or inconclusive.

SMILES | TSHR antag | Glioma ERSR ind | RGS4 inhibitor | TCR act | LDHA inh | pAkt inh
Cc1cccc(N(CC(N)=O)C2SC(=O)NC2=O)c1 (stereo not given) | -7 | -4% | -6% | -1%[46.1 µM] | -2 | -106%*
COc1cc(/C=C/c2nc3cc(Cl)ccc3o2)cc(OC)c1OC | · | · | · | · | 6 | ·
O=C1C2C3C=CC(CO)(O3)C2C(=O)N1c1ccccc1-c1ccccc1 (stereo not given) | -73* | -8% | -135% | · | -1 | i
CCCOC(=O)Nc1ccccc1N=C1CCC/C1=C\c1ccccc1 | · | · | · | · | 5 | ·
Cc1ccccc1/C=C/C(=O)c1ccc([N+](=O)[O-])o1 | -80* | -10% | ? | -7% | 15 | i
O=C(Oc1cccc2cccnc12)c1ccc(Br)o1 | 10 | -4% | ? | -8% | 5 | i
O=C(O)CCCC(=O)Nc1nc(-c2ccccc2)cs1 | -5 | -1% | -6% | -7% | -2 | i
COc1cccc(OCCCCCCN2CCOCC2)c1 | 2 | -2% | -2% | 1% | -2 | ·
O=C(CSc1nnc(-c2ccncc2)o1)Oc1ccccc1 | 0 | -4% | 6% | 3% | -2 | -92%*
CCCCNC(=O)COc1c(Cl)cc(Cl)c2ccc(C)nc12 | · | · | · | · | 22 | ·
CC1C[N+](=C2C=C(N3CCOCC3)CC(C)(C)C2)CC(C)O1 (stereo not given) | 9 | -2% | -33% | 5% | -57* | i
Clc1cccc(CN2CCN(Cc3ccco3)CC2)c1 | 3 | -3% | 6% | -4% | -21 | i
O=C(Nc1nnc(Cc2ccc(Cl)cc2)s1)c1cccs1 | -4 | 0% | 3% | 0% | 1 | i
CCCS(=O)(=O)N1CCN(CC2CC=CCC2)CC1 (stereo not given) | -2 | -2% | 29% | -1% | -31* | i
O=C(Nc1cc(C(F)(F)F)ccc1-n1cncn1)c1ccc(Cl)cc1 | -9 | -6% | 6% | 5% | -6 | -91%*
O=C(/C=C/c1ccccc1)c1ccccn1 | 12 | ? | -42% | 1% | 15 | -119%*
O=C(Nc1cccc2ncccc12)c1ccc(F)cc1 | -3 | -4% | -16% | -3%[46.1 µM] | 0 | i
CCNc1c(NC(=O)Nc2cc(OC)cc(OC)c2)c(=O)oc2ccccc12 | · | · | · | · | 4 | ·
CCOC(=O)C1=C(C)NC2=C(C(=O)C(C(=O)OCC)C(c3ccc(OC)cc3)C2)C1c1ccccn1 (stereo not given) | 13 | -8% | -12% | 3% | -12 | -108%*
Cn1c(NC(=O)c2ccc(Br)o2)cc(=O)n(C)c1=O | -4 | 2% | -13% | 6% | 2 | -116%*
Cc1cccc(-c2cc(C(=O)Nc3cccc(C)n3)c3ccccc3n2)c1 | · | · | · | · | 0 | ·
CCOc1ccc2oc(C(=O)OCC(=O)N3C(C)CCCC3C)c(C)c2c1 (stereo not given) | -79* | -3% | -2% | -5% | -5 | i
COc1ccc(OC)c(NS(=O)(=O)c2ccc(N3CCCC3=O)cc2)c1 | -1 | -5% | -10% | 1% | -4 | -115%*
COc1ccc(CN(Cc2ccccc2)Cc2cc(=O)n3cc(C)sc3n2)cc1OC | · | · | · | · | 3 | ·
CN(C(=O)c1cc2c(=O)n3ccccc3nc2n1C)C1CCCCC1 | 39 | -5% | -32% | -5% | -2 | i
SMILES | TSHR antag | Glioma ERSR ind | RGS4 inhibitor | TCR act | LDHA inh | pAkt inh
COC(=O)CSc1nnc(-c2ccc(NS(=O)(=O)c3ccccc3)cc2)o1 | -30 | -16% | -3% | 4% | -7 | -111%*
CCCOP(=O)(OCCC)c1nc(-c2ccccc2)oc1NC | · | · | · | · | -7 | ·
Cc1cccc(OCC(=O)Nc2nc3ccc([N+](=O)[O-])cc3s2)c1C | -76* | -3% | -35% | 6% | 2 | i
COc1ccc(S(=O)(=O)N2CCOC23CCN(C(=O)c2ccc(Cl)cc2Cl)CC3)cc1 | -115* | -5% | -7% | 0% | -12 | i
COc1ccc(-c2nn3c(COc4ccccc4)nnc3s2)cc1OC | 39 | 1% | 2% | 5% | -8 | -117%*
c1csc(CNCCCN2CCOCC2)c1 | -1 | -2% | -12% | 2% | -1 | i
Cc1ccc(NCC(=O)N=Nc2c(O)[nH]c3ccc([N+](=O)[O-])cc23)cc1 | 10 | 40µM* | 2% | 2% | 23 | i
O=C(CN1C(=O)c2ccccc2S1(=O)=O)NCCSC1CCCCC1 | -6 | 7% | -38% | 0% | -2 | i
O=C(Oc1ccc(-c2nccc(-c3ccccn3)n2)cc1)c1cccc(C(F)(F)F)c1 | -10 | 4% | 6% | 3% | -5 | -96%*
CCOC(=O)N1CCN(S(=O)(=O)c2ccc(C)c(C)c2)CC1 | 6 | -3% | -20% | · | -3 | -99%*
COC(=O)Nc1nc(C)c(C(=O)N(C)C)s1 | -6 | 2% | 32% | -1% | 1 | -127%*
O=C(CCS(=O)(=O)c1ccc(F)cc1)Nc1nc(-c2ccccn2)cs1 | -110* | -5% | 4% | 7% | 0 | ·
CCC(C)NS(=O)(=O)c1ccc(OC)c(Cl)c1Cl (stereo not given) | -8 | -3% | -16% | 0% | -6 | -122%*
O=C1C(=Cc2cn(-c3ccccc3)nc2-c2ccc(OCc3ccccc3F)cc2)SC(=S)N1CCS(=O)(=O)O | · | -5% | · | · | -34* | i
O=C(/C=C/C=C/c1ccco1)c1ccc(N2CCOCC2)cc1 | · | · | · | · | 3 | ·
COc1ccc(/C=N/n2cnnc2SCc2ccccc2)cc1 | -10 | -3% | -28% | -3% | 0 | -110%*
COc1cccc(Nc2c(-c3ccc(O)c(OC)c3)nc3ccc(Cl)cn23)c1 | · | · | · | · | 4 | ·
COc1cccc(CNCc2ccc(OC)cc2OC)c1 | 17 | -2% | 18% | 2% | -20 | i
O=C(CSc1ncn(-c2ccccc2)n1)Nc1nncs1 | -4 | -4% | -7% | 0% | -15 | i
CCOC(=O)CSc1nnc(CNc2ccc(Cl)cc2)n1Cc1ccccc1 | -12 | -3% | 1% | 4%[46.1 µM] | -7 | i
CCc1nnc(NC(=O)c2ccc3ccccc3n2)s1 | -10 | -6% | -52% | 3% | -1 | i
CCOc1cccc2cc(-c3nc(-c4ccc(F)cc4)no3)c(=O)oc12 | · | · | · | · | 2 | ·
